The source of these data is PubChem BioAssay (NCATS).

Several values for one entry are separate records, joined by “and”; a condition that tells them apart may be missing. Equal values may be shown once. Records with an inconclusive call do not appear. Activity calls are given as the source filed them. Unless noted, calls come from the whole dose curve; as a rule, active = well fitted curve in the direction sought with a large enough effect; inconclusive = small, poorly fitted or top-dose-only effect, or another doubt; inactive = no such curve, though single readings can be large; an effect the other way counts as inactive or inconclusive.

Experiment [1] can be described thus: Validation of Assay for Modulators of Lamin A Splicing (AID 1459; active = well fitted curve in the direction sought with a large enough effect in the signal ratio; the % refers to the signal ratio;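 note: cells exposed to compound for two days before reading; 0% is about no effect; ratio rise marks activators and ratio drop marks inhibitors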). In a few lines: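 S3 HeLa cells stably expressing a lamin A-EGFP splicing minigene and DsRed2 were seeded at 600 cells/well in Opti-MEM with 2% FBS, pin-dosed, and incubated 48 hrs at 37 °C, 5% CO2. Laser-scanning cytometry (488 nm) gave GFP/RFP total intensity ratio.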
The nature of experiment [2]: qHTS Assay for Lipid Storage Modulators (AID 1519; calls by dose curve; for activity change, negative = inhibition: % is set by controls: 0 for no effect and ±100 for the full control effect). As to conditions: Drosophila S3 cells, BODIPY lipid droplet/cell ratio, laser cytometry, cells loaded with oleic acid. In a few lines:
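Cells seeded at 5,000 per well were treated with compounds over a concentration series and loaded with oleic acid (400 uM, as added). Lipid droplet fluorescence (488 nm excitation, 500-530 nm channel) was read by laser-scanning cytometry and normalized to 20 uM Triacsin C.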

The nature of experiment [3]: Counterscreen for APE1 Inhibitors: Fluorescent Dye Displacement Validation Assay (AID 1707).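 Note: plate controls were ThO with dsDNA and no compound for no effect and ThO without dsDNA for full effect.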 The procedure, abridged: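 ThO 250 nM + dsDNA 50 nM (THF abasic site, 5'-TAMRA), Tris-HCl pH7.5/50mM NaCl/2 mM MgCl2/0.01% Tween-20; compounds pin-transferred; ex 480/em 540 nm endpoint. Neutral = no compound; no-DNA ThO wells = negative control.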
A general note: The purpose of a counterscreen is to sort out artefacts and off-target activity.

In experiment [4] the target is Endonuclease 4 (Escherichia coli (strain K12)) (UniProt P0A6C1). Put plainly: Counterscreen for APE1 Inhibitors: qHTS Validation Assay for Inhibitors of Endonuclease IV (AID 1708). Note: % is set by controls: 0 for no effect and ±100 for the full control effect. The procedure, abridged: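 2 nM enzyme was preincubated with compounds for 15 min at room temperature in 50 mM Tris-HCl pH 7.5, 50 mM NaCl, 2 mM MgCl2, 1 mM DTT, 0.01% Tween-20. 50 nM THF-abasic TAMRA/BHQ-2 duplex substrate started the reaction.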

Experiment [5] is described as follows: qHTS for differential inhibitors of proliferation of Plasmodium falciparum line 7G8 (AID 1815;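 note: parasite growth measured after three days of incubation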; note: potency is the fitted concentration of half-maximal effect;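 for activity change, negative = inhibition: plate controls were vehicle wells for no effect and reference inhibitor wells for full effect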). (In general: qHTS replaces the single test concentration by a dilution series.)
Experiment [6] in a line: qHTS for differential inhibitors of proliferation of Plasmodium falciparum line GB4 (AID 1816).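 For activity change, negative = inhibition: 0% = vehicle DMSO and -100% = reference inhibitor.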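 Note: parasite growth measured after 72 h incubation.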 Note: potency is the fitted concentration of half-maximal effect. As to conditions: Potency: Plasmodium falciparum GB4 proliferation inhibition.
Experiment [7] in a line: qHTS for differential inhibitors of proliferation of Plasmodium falciparum line 3D7 (AID 1876). Note: potency is the fitted concentration of half-maximal effect.
Experiment [8] is described as follows: qHTS for differential inhibitors of proliferation of Plasmodium falciparum line D10 (AID 1877).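 Note: parasites grown with compound for 72 h before DNA staining; plate controls were vehicle wells for no effect and reference inhibitor wells for full effect.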
Experiment [9] can be described thus: qHTS for differential inhibitors of proliferation of Plasmodium falciparum line Dd2 (AID 1882).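 Note: compound exposure of 72 h on infected erythrocytes; plate controls were DMSO vehicle for no effect and 0.29 µM artemisinin for full effect; nearly all actives have a fitted effect of over 65% in size.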 The following applies: Potency: Plasmodium falciparum Dd2 proliferation inhibition. The procedure, abridged: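 SYBR Green I DNA fluorescence read-out, ex 485/em 535 nm. Signals were normalized to 0.29 uM artemisinin and DMSO wells, then corrected using vehicle-only plates flanking each stack. Parasite growth ran 72 h in erythrocytes before lysis.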

A short description of experiment [10]: qHTS for differential inhibitors of proliferation of Plasmodium falciparum line W2 (AID 1883).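 For activity change, negative = inhibition: 0% = vehicle wells and -100% = control inhibitor wells.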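 Note: parasites grown with compound for 72 h before lysis and staining.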 Note: potency is the fitted concentration of half-maximal effect. The following applies: Potency: Plasmodium falciparum W2 proliferation inhibition.
A short description of experiment [11]: qHTS for differential inhibitors of proliferation of Plasmodium falciparum line HB3 (AID 1886).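 For activity change, negative = inhibition: plate controls were vehicle for no effect and reference inhibitor for full effect.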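 Note: parasites grown with compound for 72 h before SYBR Green readout.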 Note: potency is the fitted concentration of half-maximal effect. The following applies: Potency: Plasmodium falciparum HB3 proliferation inhibition.
Experiment [12] in a line: qHTS Assay for Modulators of Human Peripheral Myelin Protein 22 (PMP22) Expression/Activity (AID 1967; active = well fitted curve in the direction sought with a large enough effect in the signal ratio; the % refers to the signal ratio;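 note: 0% = untreated cells and 100% end not stated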). The procedure, abridged:
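MSC80 mouse Schwann cells stably carrying Pmp22 promoter–green click beetle luciferase plus EF-alpha–red luciferase control were dosed for 24h at 37 °C. Dual-colour luminescence was filter-overlap corrected; %Activity came from green/red ratio versus untreated cells.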

In experiment [13] the target is Ferritin light chain (Equus caballus) (UniProt P02791). The experiment in a line: qHTS Validation Assay for Identification of Novel General Anesthetics (AID 2323). Note: % is set by controls: 0 for no effect and ±100 for the full control effect. In a few lines: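 Competitive displacement of profluorescent 1-aminoanthracene (1-AMA, 50% saturated solution in PBS) from 10 uM horse-spleen apoferritin. Compounds incubated 10 min at room temperature; fluorescence read at 380 nm excitation/535 nm emission, normalized to free 1-AMA and complex, fitted with four-parameter Hill equation.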

The target of experiment [14] is ATP-dependent DNA helicase Q1 (Homo sapiens) (UniProt P46063). Put plainly: qHTS Validation Assay for Inhibitors of RecQ-Like Dna Helicase 1 (RECQ1) (AID 2353).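 Note: plate controls were DMSO vehicle for no effect and enzyme-free control for full effect.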 The procedure, abridged:
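50 nM RECQ1T1 preincubated 15 min with compound in Tris pH 8.0 buffer with MgCl2, DTT, Tween-20 and 2.5 ug/ml poly(dI-dC); started with 200 nM TAMRA/BHQ-2 forked duplex and 2 mM ATP. Unwinding read as fluorescence (525/598 nm), two reads 2 h apart.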

The nature of experiment [15]: Cytometric Cell-Based qHTS for Inhibitors of the mTORC1 Signaling Pathway in MEF (Tsc2-/-, p53-/-) Cells (AID 2660).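 Note: percent of cells above a phospho-rpS6 to PI ratio cutoff in each well; plate controls were DMSO for no effect and rapamycin for full effect.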 In a few lines:
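Percent of cells positive for normalized phospho-S6 staining is reported, with the cutoff set from rapamycin (7.5 nM) versus DMSO wells. Tsc2-/-, p53-/- MEFs received compound for 24 hrs.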

Experiment [16] in a line: High Content Imaging Cell-Based qHTS for Inhibitors of the mTORC1 Signaling Pathway in MEF (Tsc2-/-, p53-/-) Cells (AID 2666).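 Note: percent of cells scored positive for phospho-rpS6 Ser235/236 immunostaining by imaging.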 The procedure, abridged: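 Read-out: % positive cells per well, with thresholds from highest- and lowest-signal wells, based on phospho-rpS6 (Ser235/236) intensity normalized to Hoechst nuclear stain. Cells: Tsc2-/-, p53-/- MEFs carrying empty vector; compound 24 hrs, 37 degree Celsius.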

Experiment [17] is described as follows: High Content Imaging Cell-Based qHTS for Inhibitors of the mTORC1 Signaling Pathway in MEF Cells (AID 2667).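 Note: Tsc2-/- p53-/- MEFs stably re-expressing wild-type Tsc2 exposed 24 h; plate controls were DMSO wells for no effect and rapamycin control wells for full effect.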 The procedure, abridged: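 MEF (Tsc2-/-, p53-/-, WT Tsc2 re-expressed); cpd 24 h, 37 °C; PFA fix; Alexa-488 anti-p-rpS6 Ser235/236, PI, Hoechst; IN Cell imaging; Hoechst/Alexa-488 intensity ratio; % active cells, thresholds set from rapamycin and DMSO wells.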

Experiment [18] concerns the target DNA repair nuclease/redox regulator APEX1 (Homo sapiens) (UniProt P27695). The experiment in a line: qHTS Validation Assay for Inhibitors of the Human Apurinic/apyrimidinic Endonuclease 1 (APE1) (AID 1705;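 note: TAMRA fluorescence gain over two minutes as APE1 cuts a quenched THF abasic duplex; % is set by controls: 0 for no effect and ±100 for the full control effect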). In a few lines: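 Human APE1 was preincubated with compound for 15 min at room temperature, then 50 nM (final) THF-abasic double-stranded DNA substrate bearing 5'-TAMRA and 3'-BHQ-2 was added. Incision-driven fluorescence rise (ex 525/em 598 nm) was read kinetically.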

For experiment [19], the target named is RecQ-like DNA helicase BLM (Homo sapiens) (UniProt P54132). The experiment in a line: qHTS Validation Assay for Inhibitors of Bloom's syndrome helicase (BLM) (AID 2364).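 Note: plate controls were DMSO vehicle for no effect and enzyme-free control for full effect.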 In a few lines:
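BLM 50 nM in 25 mM Tris-HCl pH 8.0, 5 mM NaCl, 2 mM MgCl2, 1 mM DTT, 0.01% Tween-20, 2.5 ug/ml poly(dI-dC); 15 min cpd preinc, RT. Start: 200 nM forked DNA + 2 mM ATP (final). TAMRA read, 2 reads 2 h apart.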

Setting [20] is: measured here: cell count channel max response.
The mark [21] stands for this setting: measured here: lipid channel max response.

Chain of Ferritin light chain (Equus caballus) (P02791 2-175 limits assumed): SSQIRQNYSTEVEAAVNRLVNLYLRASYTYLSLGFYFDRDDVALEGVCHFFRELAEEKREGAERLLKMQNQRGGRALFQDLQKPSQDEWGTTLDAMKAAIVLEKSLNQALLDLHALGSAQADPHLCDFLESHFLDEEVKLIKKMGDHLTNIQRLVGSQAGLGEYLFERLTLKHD
Chain of ATP-dependent DNA helicase Q1 (Homo sapiens) (P46063 whole entry, looked up): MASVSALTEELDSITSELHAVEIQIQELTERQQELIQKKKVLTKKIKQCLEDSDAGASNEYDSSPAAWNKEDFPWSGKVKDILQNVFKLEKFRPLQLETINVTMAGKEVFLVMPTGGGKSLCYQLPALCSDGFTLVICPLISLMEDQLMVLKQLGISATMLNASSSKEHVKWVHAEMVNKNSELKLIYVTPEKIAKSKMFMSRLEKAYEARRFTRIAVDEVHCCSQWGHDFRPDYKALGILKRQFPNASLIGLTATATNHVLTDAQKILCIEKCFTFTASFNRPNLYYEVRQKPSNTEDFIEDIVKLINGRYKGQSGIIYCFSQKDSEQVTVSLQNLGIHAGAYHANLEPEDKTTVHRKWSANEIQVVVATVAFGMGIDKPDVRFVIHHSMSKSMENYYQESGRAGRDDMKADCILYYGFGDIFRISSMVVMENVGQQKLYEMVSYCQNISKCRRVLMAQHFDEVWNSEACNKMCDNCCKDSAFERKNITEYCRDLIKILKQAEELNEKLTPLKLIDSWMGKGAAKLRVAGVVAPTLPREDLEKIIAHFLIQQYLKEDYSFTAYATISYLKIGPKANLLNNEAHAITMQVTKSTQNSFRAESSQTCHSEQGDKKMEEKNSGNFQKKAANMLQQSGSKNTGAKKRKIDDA
Chain of DNA repair nuclease/redox regulator APEX1 (Homo sapiens) (P27695 whole entry, looked up): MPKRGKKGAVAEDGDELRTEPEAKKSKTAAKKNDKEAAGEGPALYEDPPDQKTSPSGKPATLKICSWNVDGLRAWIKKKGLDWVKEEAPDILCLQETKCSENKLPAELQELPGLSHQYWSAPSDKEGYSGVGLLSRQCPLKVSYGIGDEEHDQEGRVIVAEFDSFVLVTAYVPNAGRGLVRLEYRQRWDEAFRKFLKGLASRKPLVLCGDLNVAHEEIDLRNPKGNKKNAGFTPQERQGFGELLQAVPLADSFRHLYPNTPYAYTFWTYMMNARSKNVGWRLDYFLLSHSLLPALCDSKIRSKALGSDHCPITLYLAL
Chain of RecQ-like DNA helicase BLM (Homo sapiens) (P54132 whole entry, looked up): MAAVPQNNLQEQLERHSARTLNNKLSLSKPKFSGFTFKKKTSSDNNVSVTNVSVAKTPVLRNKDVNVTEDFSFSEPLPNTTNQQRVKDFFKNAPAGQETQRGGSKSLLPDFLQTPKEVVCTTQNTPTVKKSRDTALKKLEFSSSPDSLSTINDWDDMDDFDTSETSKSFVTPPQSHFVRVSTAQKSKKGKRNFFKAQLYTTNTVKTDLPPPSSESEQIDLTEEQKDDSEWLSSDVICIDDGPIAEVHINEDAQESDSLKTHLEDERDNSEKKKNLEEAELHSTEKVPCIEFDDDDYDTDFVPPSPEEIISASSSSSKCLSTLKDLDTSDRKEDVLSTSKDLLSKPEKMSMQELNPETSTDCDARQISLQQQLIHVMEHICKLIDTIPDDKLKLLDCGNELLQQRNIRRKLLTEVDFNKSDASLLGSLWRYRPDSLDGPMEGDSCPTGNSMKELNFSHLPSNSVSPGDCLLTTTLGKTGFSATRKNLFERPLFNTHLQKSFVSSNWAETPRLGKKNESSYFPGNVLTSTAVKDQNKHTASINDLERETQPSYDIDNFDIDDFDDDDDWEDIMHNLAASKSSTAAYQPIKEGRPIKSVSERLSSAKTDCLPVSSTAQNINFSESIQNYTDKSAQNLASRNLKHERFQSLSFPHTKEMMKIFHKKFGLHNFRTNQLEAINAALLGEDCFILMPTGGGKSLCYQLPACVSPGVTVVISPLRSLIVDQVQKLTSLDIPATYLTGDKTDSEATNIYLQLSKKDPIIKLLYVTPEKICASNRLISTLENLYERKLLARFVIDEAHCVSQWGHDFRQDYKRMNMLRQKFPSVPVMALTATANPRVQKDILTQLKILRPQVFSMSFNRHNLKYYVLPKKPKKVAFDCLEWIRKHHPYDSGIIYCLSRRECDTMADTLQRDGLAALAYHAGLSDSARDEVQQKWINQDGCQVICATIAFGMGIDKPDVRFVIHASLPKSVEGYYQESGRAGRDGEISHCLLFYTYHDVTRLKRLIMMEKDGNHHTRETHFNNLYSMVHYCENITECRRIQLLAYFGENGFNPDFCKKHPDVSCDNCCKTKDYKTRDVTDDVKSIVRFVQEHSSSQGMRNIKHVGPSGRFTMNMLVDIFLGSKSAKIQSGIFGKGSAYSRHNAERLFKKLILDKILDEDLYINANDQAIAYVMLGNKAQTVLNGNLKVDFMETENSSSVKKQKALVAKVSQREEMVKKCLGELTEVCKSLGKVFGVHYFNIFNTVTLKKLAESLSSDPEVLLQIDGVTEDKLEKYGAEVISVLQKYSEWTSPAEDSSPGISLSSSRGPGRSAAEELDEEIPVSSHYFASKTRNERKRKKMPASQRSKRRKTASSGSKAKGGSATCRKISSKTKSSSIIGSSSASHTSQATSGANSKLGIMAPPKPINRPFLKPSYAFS

As for `NC(=O)CN1CC(O)CC1=O` (stereo not drawn), the call in [1], in experiment [12], in [13] and in experiment [14] was inactive. Further, the activity change, negative = inhibition in experiment [2] (at 57.5 µM (top of the series)) was 3.41% (inactive). Moreover, the max response stood at 18.3% in experiment [2] (setting [20]) and 20.4% in experiment [2] (setting [21]). Besides, the Potency result in [3], in experiment [4], in [5], in experiment [6], in [7] and in experiment [8] was “inactive” each time. The Potency entry in [9], in [10], in experiment [15], in experiment [16] and in [17] was “inactive” in each case. The Potency in [11] was 2.82 µM (active).

On to `NCCc1c[nH]c2ccc(O)cc12`, for which the call in experiment [1], in [12], in experiment [13] and in experiment [14] was inactive. In addition, the activity change, negative = inhibition is -0.711% (inactive) in experiment [2] (at 25.7 µM (top of the series)) and 0.919% (inactive) in experiment [2] (at 57.5 µM (top of the series)). The max response in experiment [2] (setting [20]) was -5.09% and -12.1%; in experiment [2] (setting [21]), -6.32% and -9.72%. Moreover, the Potency result in experiment [18], in experiment [3], in experiment [5], in [6], in experiment [7] and in experiment [8] was “inactive” throughout. Also, the Potency entry in experiment [9], in experiment [10], in experiment [11], in experiment [19], in [16] and in experiment [17] was “inactive” in each case.

On to `CCCN(CCC)[C@@H]1CCc2ccc(O)cc2C1`, for which the molecule was classed as inactive in [1], in experiment [12], in [13] and in experiment [14]. In addition, in experiment [2] (at 57.5 µM (top of the series)), the activity change, negative = inhibition was -4.72% (inactive) and 0.978% (inactive). For the same molecule, the max response is -36.9% and -10.5% in experiment [2] (setting [20]); -41.2% and -9.44% in [2] (setting [21]). Moreover, the Potency result in [18], in [3], in experiment [4], in [7], in experiment [8] and in [11] was “inactive” in each case. Besides, the Potency entry in experiment [16] and in experiment [17] was “inactive” in each case. Also, the values for the Potency in [5], in experiment [6] and in experiment [10] were 8.91 µM (active), 14.1 µM (active) and 11.2 µM (active), respectively.

Turning to `NC(CCP(=O)(O)O)C(=O)O` (stereo not drawn), the result in [1], in experiment [12], in [13] and in [14] was inactive. For the same molecule, the activity change, negative = inhibition in experiment [2] (at 57.5 µM (top of the series)) was 2.25% (inactive). For the same molecule, the figures for the max response in [2] (setting [20]) and in experiment [2] (setting [21]) were 14.5% and 18.2%, respectively. Also, the Potency result in experiment [18], in experiment [3], in experiment [5], in experiment [6], in experiment [7] and in experiment [8] was “inactive” in each case. The Potency entry in experiment [9], in experiment [10], in [11], in experiment [19], in experiment [16] and in experiment [17] was “inactive” in each case.

On to `S=C(NC1CCCCC1)N1CCC(c2cnc[nH]2)CC1`, for which the call in experiment [1], in experiment [12], in experiment [13] and in experiment [14] was inactive. Besides, the Potency entry in experiment [18], in experiment [3], in experiment [5], in experiment [8], in [9] and in experiment [15] was “inactive” each time. The Potency result in [16] and in [17] was “inactive” in each case. In addition, the Potency in experiment [7] and in experiment [10] was 11.2 µM (active) in each case.

As for `CCCN1CCC[C@H](c2cccc(O)c2)C1`, the outcome in experiment [1], in [12], in experiment [13] and in experiment [14] was inactive. Also, the Potency entry in experiment [18], in experiment [3], in experiment [4], in experiment [7], in experiment [11] and in [16] was “inactive” in each case. In addition, the Potency entry in [17] was “inactive”. For the same molecule, the Potency is 14.1 µM (active) in experiment [6] and 11.2 µM (active) in experiment [10].
